Consider 25 molecules from PubChem BioAssay (NCI).

“And” between values parts separate entries of the source, which are not always exact repeats. Equal values may be shown once. The panel holds about 83,000 compounds, 20% with a hit somewhere; the sample as a whole holds those more often.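 In brief: 96-well plates, 48 h treatment, single concentration, percent growth endpoint.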 The source made the active and inactive calls. How the source made its calls: active means growth percent below 10; inactive means the rest.

The subject of this assay is UACC-62 melanoma. Put plainly: NCI-60 one-dose screen, 48 h (100 = growth as untreated, 0 = no growth, -100 = all killed). To be noted: 10 µM unless noted.
On to `CN(C)CCNc1ccc(NCC[N+](C)(C)Cc2ccc([N+](=O)[O-])cc2)c2c1C(=O)c1ccccc1C2=O`, for which the growth was 37.1% [25 µM] (inactive) and 1.14% [25 µM] (active).
The figure for `O=c1cc(-c2ccc(O)cc2)oc2cc(O[C@@H]3O[C@H](CO)[C@@H](O)[C@H](O)[C@H]3O)cc(O)c12` is 29.2% [100 µM] (inactive) and -80.1% [100 µM] (active); for `N#CC1=C(N)OC(c2cccc([N+](=O)[O-])c2)C1(C#N)C#N` (stereo not given) it is -52.1% [100 µM] (active) and -93.7% [100 µM] (active); for `CCCC(=O)Oc1c2ccsc2c(OC(=O)CCC)c2ccsc12` it is -75.3% [100 µM] (active) and -100% [100 µM] (active).
The same measure for `Cc1ccc(/C=N/Nc2cc(C)c3ccccc3n2)s1`: -69.9% [100 µM] (active) and -49% [100 µM] (active).
The figure for `CC(=O)OC(=C(C#N)C#N)c1nccnc1C(C)=O` is 96.4% [20 µM] (inactive) and -99.5% [20 µM] (active); for `CC(=O)O[C@@H]1C[C@@]2(C)[C@@H]3CC=C4[C@@H](C[C@H](O)C(=O)C4(C)C)[C@]3(C)C(=O)C[C@]2(C)[C@H]1[C@@](C)(O)C(=O)/C=C/C(C)(C)OC(C)=O` it is -64.4% [100 µM] (active) and -99.7% [100 µM] (active); for `COc1c2c(c(OC)c3c1c(=O)c1ccccc1n3C)OCO2` it is -0.25% [100 µM] (active).
As to `N#Cc1c(=N)cc2c3ccccc3oc3c(C#N)c(N)[nH]c1c32`, the growth was 74.6% [100 µM] (inactive) and 13.9% [100 µM] (inactive).
The same measure for `ClC(Cl)(Cl)C1CCOC1n1nnc2ccccc21` (stereo not given): 65.4% [100 µM] (inactive) and 12.8% [100 µM] (inactive); for `CC#CC#C/C=C1/C=CC2(CCCCO2)O1` (stereo not given): 63.2% [100 µM] (inactive) and 4.56% [100 µM] (active).
The same measure for `COC(=O)c1ccc(CCc2cc(O)c(Br)cc2O)cc1`: -96.8% [100 µM] (active) and -100% [100 µM] (active); for `COc1ccc(C2=C(N)c3ccccc3C2=O)cc1`: 44.1% [100 µM] (inactive) and 22.1% [100 µM] (inactive).
The same measure for `CCOC(=O)CCC(NC(=O)c1ccc(OCc2nc3cc(C(F)(F)F)ccc3nc2-c2ccccc2)cc1)C(=O)OCC` (stereo not given): 49.5% [100 µM] (inactive) and 4.13% [100 µM] (active).
For the molecule `COc1cc2c(cc1-c1coc3cc(OCC=C(C)C)ccc3c1=O)OCO2`, the growth was 0.442% [100 µM] (active) and 1.53% [100 µM] (active).
The figure for `O=c1c2ncn(C3CCCCO3)c2n(-c2ccccc2)c(=S)n1-c1ccccc1` (stereo not given) is 18.7% [100 µM] (inactive) and 4.84% [100 µM] (active); for `O=C1c2c(O)ccc(O)c2C(=O)c2c(NCCNC(=O)C(O)C(O)C(O)C(O)CO)ccc(NCCNC(=O)C(O)C(O)C(O)C(O)CO)c21` (stereo not given) it is -100% [100 µM] (active).
The same measure for `CC12NC(=C(C#N)C#N)C(C#N)=C3NC(N)=C(C#N)C(=C31)Oc1ccccc12` (stereo not given): 7.06% [100 µM] (active) and -61.2% [100 µM] (active).
For the molecule `CC12CCC3c4cc(Br)c(O)c(Br)c4CCC3C1CCC2O` (stereo not given), the growth was 7.01% [100 µM] (active) and -44.7% [100 µM] (active).
Regarding `CCOC(=O)c1nc2cc(C(F)(F)F)ccc2nc1Nc1ccc(F)cc1`, the growth is 33.3% [100 µM] (inactive) and -17.1% [100 µM] (active).
The same measure for `CC(O)c1cc2c(s1)C(=O)c1ccsc1C2=O` (stereo not given): -61.7% [100 µM] (active) and -100% [100 µM] (active); for `NC(=O)c1[nH]cnc1/N=N/SCC(N)C(=O)O` (stereo not given): 6.63% [100 µM] (active) and 4.02% [100 µM] (active); for `COc1cc2c(cc1O)Cc1c-2[n+](C)cc2cc(OC)c(OC)cc12`: 12.4% [100 µM] (inactive) and -100% [100 µM] (active).
With `CCOc1cc2c(cc1O)C(=O)C[C@@H]1[C@@H]2CC[C@]2(C)[C@@H](O)CC[C@@H]12`, the growth is 13.5% [100 µM] (inactive) and 0.709% [100 µM] (active).
The same measure for `CCCCCCCCCc1cc(=O)c2c(O)cc(O)cc2o1`: -88.9% [100 µM] (active) and -100% [100 µM] (active).
